MOR-DOR ag: agonists of OPRM1-OPRD1 heterodimerization, primary screen, cell-based, luminescence; activation, % at 9.3 µM; cells; 340,000 compounds, 0.3% hits; AID 504326, 2011; in the data active = activation above about 18%
beta cell repl: inducers of MIN6 beta-cell proliferation, primary screen, ATP luminescence, uHTS; MIN6 cells proliferation, ATPlite luminescence, 48 h; cells starved in 0.2% serum; 100% = growth in 10% serum; AID 2380, 2010; 330,000 compounds, 0.29% hits; proliferation, % at 10 µM;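 active = compounds whose signal lies at least 3.5 SD above the mean of all wells on their plate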
V-ATPase pH: regulators of yeast V-ATPase proton pumping, primary screen, pHLuorin cytosolic pH fluorescence; response, % at 10 µM; S. cerevisiae; AID 504577, 2011; 350,000 compounds, 0.37% hits; in the data active = response mostly above about 7.3%, no sharp cut-off; inactive = mostly below about 5.4%; also: actives read high
HTR5A ag ctr: HTR5A agonists in luminescence cell assay, primary screen, counter-screen for OPRM1-OPRD1 heterodimer agonist project, full-deck HTS; 5-hydroxytryptamine receptor 5A (Homo sapiens), P47898; 340,000 compounds, 0.61% hits; cell-based; activation, % at 9.3 µM; AID 504692, 2011; in the data active = activation mostly above about 9.5%, no sharp cut-off; inactive = mostly below about 7.6%
Target sequence (P47898 whole entry, looked up): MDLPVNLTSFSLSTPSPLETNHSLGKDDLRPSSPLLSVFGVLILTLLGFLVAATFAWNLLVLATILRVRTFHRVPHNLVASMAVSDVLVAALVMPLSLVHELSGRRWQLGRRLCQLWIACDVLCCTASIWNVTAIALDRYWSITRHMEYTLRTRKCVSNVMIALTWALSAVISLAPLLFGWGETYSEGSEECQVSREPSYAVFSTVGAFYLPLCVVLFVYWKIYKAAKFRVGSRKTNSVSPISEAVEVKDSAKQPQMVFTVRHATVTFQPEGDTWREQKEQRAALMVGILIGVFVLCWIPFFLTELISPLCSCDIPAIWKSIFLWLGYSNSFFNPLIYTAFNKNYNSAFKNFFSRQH
OPRM1-OPRD1 inv: inverse agonists of MOR-DOR heterodimerization, primary screen, cell-based, luminescence. Mu-type opioid receptor (Homo sapiens) + Delta-type opioid receptor (Homo sapiens), …. cell-based MOR-DOR heterodimer luminescence, inverse agonism. inhibition, % at 9.3 µM. 340,000 compounds, 0.21% hits. AID 504357, 2011; in the data active = inhibition above about 22%, passing the limit was not always enough
HTR5A inv ag: HTR5A inverse agonists in luminescence cell assay, primary screen, counter-screen for OPRM1-OPRD1 heterodimer inverse agonist project, full-deck HTS. 5-hydroxytryptamine receptor 5A (Homo sapiens), P47898. HTR5A cell line, inverse agonism. inhibition, % at 9.3 µM. 340,000 compounds, 0.083% hits. AID 504634, 2011; in the data active = inhibition mostly above about 23%, no sharp cut-off; inactive = mostly below about 18%
Hits are given with their value; i = inactive; nt = not tested or not shown. Shown are actives, neighbours in structure and some others; about 1.7% of the full set was active somewhere.

SMILES | MOR-DOR ag | beta cell repl | V-ATPase pH | HTR5A ag ctr | OPRM1-OPRD1 inv | HTR5A inv ag
O=C1C=C(c2ccc3c(c2)OCO3)CCC1 | i | i | i | i | i | i
CC(=O)N(C)c1ccc(NC(=S)Nc2cccc3ccccc23)cc1 | i | i | i | 14 | i | i
COCCN1C=C2C(=O)C(C)(OC(=O)c3cccs3)C(=O)C=C2C=C1CCCC(=O)OC (stereo not drawn) | i | i | i | 14 | i | i
CC(C)(COC(=O)c1ccccc1)N1CC2CCC(C1)O2 | i | nt | 19 | i | i | i
CN(C1CCCCC1)S(=O)(=O)c1cccc(C#N)c1 | i | i | i | i | i | i
CC[C@]1(C(=O)OC)[C@H]2C(=O)N(Cc3ccccc3)C(=O)[C@H]2[C@H]2CN=C(SCC3CC3)N21 | i | nt | i | 5.3 | i | i
O=C(CSc1nc(-c2ccccc2)cs1)Nc1nccs1 | i | i | i | 11 | i | i
COc1ccccc1N1CCN(C(=O)c2cc3c(s2)CCCCC3)CC1 | i | i | i | 10 | i | i
COC(=O)CCCC1=CC2=CC(=O)C(C)(OC(=O)c3cccs3)C(=O)C2=CN1CCCCO (stereo not drawn) | i | i | i | 12 | i | i
C[C@]1(CO)CCC[C@@]2(C)C1CC[C@@H](CO)[C@@H]2CCc1ccoc1 (stereo partly drawn) | i | i | i | 9.8 | i | i
C/C(=N\Nc1ncnc2sc(C)c(C)c12)c1ccccn1 | i | i | 70 | i | i | i
OCC1CCCCN1C(=S)Nc1cccc(Cl)c1 (stereo not drawn) | i | i | i | i | i | i
COc1cc(NCc2ccccc2)c2ncn(Cc3ccccc3)c2c1 | i | i | 14 | i | i | i
Cc1ccc([C@H]2C(C(=O)O)=CC[C@@H](c3cccs3)N2S(=O)(=O)c2ccc(C)cc2)cc1 | i | i | i | i | i | i
O=S(=O)(c1ccc(F)cc1)N1CCN(CC(O)COCc2ccccc2)CC1 (stereo not drawn) | i | nt | i | i | i | i
O=C(CCCCCNc1nc(=S)[nH]c2ccccc12)NCc1ccccc1Cl | nt | i | nt | nt | nt | nt
Cc1cccc(-c2nnc3n2N=C(c2ccccc2Br)CS3)c1 | i | 7.3 | i | i | i | i
CN(CC(=O)Nc1ccc(N2CCOCC2)cc1)C(=O)CSc1ccccc1F | i | i | i | i | i | i
CC(=O)Oc1ccc(/C(C)=N/N2CCN(Cc3ccc(C)cc3)CC2)cc1 | i | i | i | 9.8 | i | i
O=C(CCCCCn1nnc2ccccc2c1=O)Nc1ccccc1F | i | i | i | i | i | i
O=C(O/N=C1/CCSc2ccccc21)c1ccc(F)cc1 | i | i | i | 10 | i | i
Cc1nnc(SCC(=O)Nc2ccc(N3CCOCC3)cc2)n1Cc1ccccc1 | i | i | 23 | i | i | i
COc1ccc(OC)c(N=Nc2c(O)c3ccccc3[nH]c2=O)c1 | i | nt | i | 14 | i | i
COC(=O)CCCC1=CC2=CC(=O)C(C)(OC(=O)c3cccs3)C(=O)C2=CN1CCN1CCOCC1 (stereo not drawn) | i | i | i | i | i | i
CC(=O)c1cc(CN2CCN(Cc3ccccc3)C(CCO)C2)cs1 (stereo not drawn) | i | i | i | i | i | i
SMILES | MOR-DOR ag | beta cell repl | V-ATPase pH | HTR5A ag ctr | OPRM1-OPRD1 inv | HTR5A inv ag
COC(=O)[C@@]1(Cc2ccc(OC)cc2)[C@H]2c3cc(C(=O)N(C)C)[nH]c3C[C@H]2CN1C(=O)c1ccccc1 | i | i | i | 14 | i | i
CC1CCCC=CC2CC(OC(=O)CN(C)C)CC2C(O)C=CC(=O)O1 (stereo not drawn) | i | nt | i | i | i | i
CC(=O)Nc1ccc(NC(=O)c2cc([N+](=O)[O-])cc([N+](=O)[O-])c2)cc1 | i | i | i | i | i | i
COc1ccc(S(=O)(=O)N2CCN(C(=O)Cc3cccs3)CC2)cc1 | i | i | i | i | i | i
COc1ccc(OC)c(S(=O)(=O)N(C)CC(=O)N2CCOCC2)c1 | i | i | i | 11 | i | i
Cc1nn(-c2ccccc2)c(C)c1NC(=O)COC(=O)Cc1ccccc1F | i | i | i | 12 | i | i
